Laboratory results: PubChem BioAssay (NCATS)
Values joined by “and” are separate entries in the source; they are usually repeats but may differ in a detail not shown here. Equal values may be shown once. Records with an inconclusive call do not appear. Active and inactive are the calls of the source. Unless noted, calls come from the whole dose curve; as a rule, active = well fitted curve in the direction sought with a large enough effect; inconclusive = small, poorly fitted or top-dose-only effect, or another doubt; inactive = no such curve, though single readings can be large; an effect the other way counts as inactive or inconclusive.

Tests used:
[1] = biological target: Cytochrome P450 1A2 (Homo sapiens) (UniProt P05177); assay: p450-cyp1a2 (AID 410; calls by dose curve;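 note: -100% = full effect of reference inhibitor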)
How it was run: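 Inhibition was calculated relative to 57 uM furafylline (full inhibition). The reaction used human CYP1A2 at 20nM with Luciferin-ME at its Km, 100uM, driven by an NADPH-regenerating system for 60 min at room temperature.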

[2] = Stat Signaling Pathway (AID 446; active = well fitted curve in either direction with a large enough effect, not every such curve was filed as active;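 note: ME-180 cervical cancer cells given 40 pM IL-6 alongside compound; SIE-controlled beta-lactamase reporter measured as 460/530 nm FRET emission ratio; % is set by controls: 0 for no effect and ±100 for the full control effect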)
How it was run: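 IL-6/STAT signaling read in ME-180 cells via an SIE beta-lactamase reporter. Stimulus was 40 pM IL-6 (its AC50) for 5 hrs, so both activation and inhibition register.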

[3] = biological target: Mitogen-activated protein kinase 10 (Mus musculus) (UniProt Q61831); assay: JNK3 AlphaScreen Assay (AID 530; active = well fitted curve in either direction with a large enough effect, not every such curve was filed as active;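 note: kinase came from lysate of stimulated human HepG2 cells; signal reports phosphorylation of biotinylated GST-cJun 1-79 at Ser73 with 10 µM ATP; % is set by controls: 0 for no effect and ±100 for the full control effect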)
How it was run: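 qHTS format: compounds tested as titrations against IL-1beta/TNF-alpha-activated HepG2 lysate JNK3 with biotin-GST-cJun substrate and 10 uM ATP at room temperature. Loss of anti-phospho-cJun AlphaScreen signal indicates inhibition.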

[4] = AP1 Signaling Pathway (AID 357; active = well fitted curve in either direction with a large enough effect, not every such curve was filed as active; note: % is set by controls: 0 for no effect and ±100 for the full control effect)
How it was run: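 AP-1-bla ME-180 cells with beta-lactamase reporter under AP-1 response element, stimulated with EC50 EGF; compounds titrated, 5 hours at 37 degrees Celsius. CCF4 read at 460/530 nm ratio; positive and negative modulators judged by AC50.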

[5] = NFAT Signaling Pathway (AID 444; active = well fitted curve in either direction with a large enough effect, not every such curve was filed as active;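 note: carbachol stimulus at about its EC50 of 1 µM final; % is set by controls: 0 for no effect and ±100 for the full control effect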); conditions: Jurkat NFAT-bla M1, carbachol, beta-lactamase ratio, 5 h; at 17.2 µM (top of the series) unless noted
How it was run: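 Jurkat cells with NFAT-driven β-lactamase reporter and co-expressed M1 receptor, stimulated with carbachol (final 1 uM, ~EC50), compound titration, 5 h at 37 °C. CCF4 loaded 1 h at RT; 460/530 nm ratio gave %activity and AC50.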

[6] = biological target: Glucocorticoid receptor (Homo sapiens) (UniProt P04150); assay: GR-GFP Redistribution (AID 450;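 active = compounds whose dose series gives a full or clear partial fitted curve of increased nuclear translocation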; note: potency is the fitted concentration of half-maximal effect); conditions: U2OS GR-GFP nuclear translocation, laser cytometry, 2 h
[7] = biological target: Glucocorticoid receptor (Homo sapiens) (UniProt P04150); assay: GR-EFC Redistribution (AID 451; calls by dose curve; note: potency is the fitted concentration of half-maximal effect); conditions: CHO-K1 GR-EFC translocation, beta-gal luminescence, 2 h
How it was run: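 CHO-K1 cells expressing nuclear EA and GR-ED fragments of b-gal; compounds titrated up to 46 uM final, 2 h at 37 C. GR nuclear translocation read as complemented b-gal luminescence after 1 h RT detection.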

[8] = Cell Viability - BJ (AID 421; calls by dose curve;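 note: potency is the fitted concentration of half-maximal effect; cells exposed to compound for 40 hours at 37 °C before readout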); conditions: BJ fibroblast viability, qHTS
How it was run: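 Quantitative HTS: ATP depletion in BJ cells after 40 hr compound exposure in complete culture medium, detected with CellTiter-Glo; AC50 from standard Hill fits.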

[9] = Cell Viability - Jurkat (AID 426;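 active = dose-dependent loss of cell ATP signal giving a full or clear fitted curve, ranked by lower potency value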; note: potency is the fitted concentration of half-maximal effect); conditions: qHTS
How it was run: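 Seed 5000 Jurkat E6-1 cells/well; add compound; incubate 40 hr at 37 °C; add CellTiter-Glo; wait 20 min at room temperature; read luminescence. Fit concentration-response with Hill equation for AC50.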

[10] = Cell Viability - Hek293 (AID 427;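 active = compounds whose dose-response curve shows a full or clear partial loss of cell viability, called from curve shape rather than a numeric limit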;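 note: potency is the fitted concentration of half-maximal effect; cells exposed to compound for 40 hours at 37 °C before reading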); conditions: qHTS
How it was run: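 AC50 values derive from Hill-modelled concentration-response of ATP-based luminescence, normalized between DMSO-only and 100 uM tamoxifen controls. Cells were exposed in complete culture medium for 40 hr at 37 °C before detection.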

[11] = Cell Viability - HepG2 (AID 433; calls by dose curve;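 note: potency is the fitted concentration of half-maximal effect; potency for ATP loss meaning cytotoxicity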); conditions: qHTS
How it was run: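 HepG2 hepatocellular carcinoma cells (1500/well) were treated with compounds for 40 h at 37 °C in complete medium; intracellular ATP was read by CellTiter-Glo luminescence. Data were normalized to DMSO and 100 uM tamoxifen, and AC50 came from Hill fits.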

[12] = Cell Viability - MRC5 (AID 434; calls by dose curve;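 note: potency is the fitted concentration of half-maximal effect; potency reflects cytotoxicity seen as loss of intracellular ATP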); conditions: MRC5 lung fibroblast viability, qHTS
How it was run: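 MRC5 normal human lung fibroblasts, 1500 cells/well, exposed to compound for 40 hr at 37 C. Cellular ATP was read by CellTiter-Glo luminescence; data normalized to DMSO and 100 uM tamoxifen, with AC50 from Hill fits.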

[13] = Cell Viability - SK-N-SH (AID 435; calls by dose curve;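 note: potency is the fitted concentration of half-maximal effect; compound exposure lasted 40 h at 37 °C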); conditions: SK-N-SH neuroblastoma cell viability qHTS
How it was run: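 SK-N-SH human neuroblastoma cells (1500/well) were exposed to compounds in complete medium for 40 h at 37 °C, and intracellular ATP was then measured by CellTiter-Glo luminescence. AC50 was taken from Hill fits, normalized to DMSO and 100 uM tamoxifen.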

[14] = Cell Viability - N2a (AID 540);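 note: plate controls were DMSO alone for no effect and tamoxifen control for full effect; nearly all actives have a fitted effect of over 45% in size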
How it was run: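 First, 1500 N2a cells per well incubate 5 hr at 37 °C; next, compounds are added and incubated 40 hr at 37 °C; finally CellTiter-Glo is added and luminescence read after 20 min, with AC50 derived by Hill modeling.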

[15] = Cell Viability - HUV-EC-C (AID 542); note: % is set by controls: 0 for no effect and ±100 for the full control effect; nearly all actives have a fitted effect of over 35% in size
How it was run: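 Decrease in cellular ATP, quantified by luciferase luminescence, reflects toxicity in normal human vascular endothelial HUV-EC-C cells given compound for 40 hr in complete culture medium. Values are AC50s from concentration-response curves.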

[16] = Cell Viability - H-4-II-E (AID 543); note: % is set by controls: 0 for no effect and ±100 for the full control effect; nearly all actives have a fitted effect of over 35% in size
How it was run: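 Here, cytotoxicity is measured in the rat hepatoma line H-4-II-E as loss of intracellular ATP after 40 hr compound treatment, detected by luciferase luminescence.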

[17] = Cell Viability - Renal Proximal Tubule (AID 545);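 note: 0% = DMSO only and -100% = 100 µM tamoxifen; nearly all actives have a fitted effect of over 40% in size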
How it was run: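 Primary rat renal proximal tubule cells (1000/well) were treated with compounds for 40 hr at 37 °C in complete medium. Intracellular ATP was measured by CellTiter-Glo luminescence, and AC50 values came from Hill-equation fits of concentration-response data.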

[18] = Cell Viability - Mesenchymal (AID 546);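 note: cells exposed to compound for 40 hours before reading; 0% = DMSO only and -100% = 100 µM tamoxifen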
How it was run: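 Human kidney mesenchymal cells from normal renal glomeruli, 1000 cells/well, rested 5 hr at 37 °C, then treated 40 hr at 37 °C in complete medium. Cellular ATP read by CellTiter-Glo luminescence; AC50 from Hill-equation fits.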

[19] = Cell Viability - NIH 3T3 (AID 541);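 note: plate controls were DMSO alone for no effect and tamoxifen positive control for full effect; nearly all actives have a fitted effect of over 25% in size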
How it was run: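 AC50 values reflect concentration-dependent loss of intracellular ATP in NIH 3T3 cells after 40 hr treatment in complete culture medium, quantified by luciferase-based luminescence.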

Glucocorticoid receptor (Homo sapiens), sequence (P04150 whole entry, looked up, the tested form may be a part): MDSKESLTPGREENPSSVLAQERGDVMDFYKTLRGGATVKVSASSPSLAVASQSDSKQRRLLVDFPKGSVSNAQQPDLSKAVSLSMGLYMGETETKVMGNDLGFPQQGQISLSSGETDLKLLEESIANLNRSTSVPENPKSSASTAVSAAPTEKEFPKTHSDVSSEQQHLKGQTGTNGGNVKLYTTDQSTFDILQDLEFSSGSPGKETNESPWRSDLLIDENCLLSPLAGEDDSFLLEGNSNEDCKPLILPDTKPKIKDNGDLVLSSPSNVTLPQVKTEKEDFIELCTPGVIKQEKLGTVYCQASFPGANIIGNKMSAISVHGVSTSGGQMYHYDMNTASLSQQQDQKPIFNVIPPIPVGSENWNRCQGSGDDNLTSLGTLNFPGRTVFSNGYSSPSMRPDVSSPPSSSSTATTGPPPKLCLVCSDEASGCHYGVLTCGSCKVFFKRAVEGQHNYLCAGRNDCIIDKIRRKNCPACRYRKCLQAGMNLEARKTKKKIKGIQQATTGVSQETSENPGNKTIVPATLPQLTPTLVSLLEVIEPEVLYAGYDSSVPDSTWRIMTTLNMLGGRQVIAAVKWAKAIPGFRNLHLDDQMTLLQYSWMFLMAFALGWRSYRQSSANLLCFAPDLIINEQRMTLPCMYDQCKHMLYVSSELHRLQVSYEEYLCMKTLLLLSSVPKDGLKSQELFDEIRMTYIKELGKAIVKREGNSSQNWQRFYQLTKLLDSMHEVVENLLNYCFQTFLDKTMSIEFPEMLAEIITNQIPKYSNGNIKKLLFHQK
Cytochrome P450 1A2 (Homo sapiens), sequence (P05177 whole entry, looked up): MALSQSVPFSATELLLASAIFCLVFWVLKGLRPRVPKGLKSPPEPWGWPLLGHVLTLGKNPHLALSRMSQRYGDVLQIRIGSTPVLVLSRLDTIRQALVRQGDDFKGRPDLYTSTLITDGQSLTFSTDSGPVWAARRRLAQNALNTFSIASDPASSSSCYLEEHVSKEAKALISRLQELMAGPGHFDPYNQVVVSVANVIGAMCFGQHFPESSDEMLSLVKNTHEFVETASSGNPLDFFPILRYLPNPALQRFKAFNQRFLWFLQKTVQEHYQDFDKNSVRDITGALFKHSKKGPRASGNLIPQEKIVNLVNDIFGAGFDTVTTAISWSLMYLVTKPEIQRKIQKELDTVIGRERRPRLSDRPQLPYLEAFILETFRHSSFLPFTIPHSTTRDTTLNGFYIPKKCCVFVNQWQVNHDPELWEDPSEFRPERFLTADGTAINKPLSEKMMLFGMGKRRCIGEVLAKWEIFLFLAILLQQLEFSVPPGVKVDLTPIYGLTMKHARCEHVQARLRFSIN

CC(C)(C)C(=O)OCOC(=O)[C@@H]1N2C(=O)[C@@H](NC(=O)[C@H](N)c3ccccc3)[C@H]2SC1(C)C
inactive: Potency [1] | outcome [2] | outcome [3]

CCS(=O)(=O)CCn1c([N+](=O)[O-])cnc1C
inactive: outcome [4] | activity change, negative = inhibition [5] -9.1% and -28.6% | outcome [2] | outcome [3]

CN(C(=O)c1c(O)c2ccccc2n(C)c1=O)c1ccccc1
inactive: Potency [1] | Potency [6] > 46 µM | Potency [7] > 46 µM | outcome [3]

COc1ccc(NS(=O)(=O)c2ccc(N)cc2)nn1
inactive: outcome [4] | activity change, negative = inhibition [5] -4.78% and 5.22% | outcome [2] | Potency [6] > 20.6 µM | Potency [7] > 20.6 µM | outcome [3]

CCN(CC)C(=O)c1cccc(C)c1
inactive: Potency [8] > 92 µM | Potency [9] > 92 µM | Potency [10] > 92 µM | Potency [11] > 92 µM | Potency [12] > 92 µM | Potency [13] > 92 µM | outcome [3] | outcome [14] | outcome [15] | outcome [16] | outcome [17] | outcome [18]

CC1(C)S[C@@H]2[C@H](NC(=O)C(C(=O)O)c3ccccc3)C(=O)N2[C@H]1C(=O)O (some centres undefined)
inactive: outcome [4] | outcome [2] | Potency [6] > 20.6 µM

CC(=O)N[C@@H](CC(C)C)C(=O)O
inactive: outcome [4] | activity change, negative = inhibition [5] 1.74% | outcome [2] | outcome [3]

FC(F)(F)C(Cl)Br (centres undefined)
inactive: Potency [8] > 92 µM | Potency [9] > 92 µM | Potency [10] > 92 µM | Potency [11] > 92 µM | Potency [12] > 92 µM | Potency [13] > 92 µM | outcome [3] | outcome [14] | outcome [19] | outcome [15] | outcome [16] | outcome [17] | outcome [18]

CC(=O)Nc1ccccc1
inactive: Potency [8] > 92 µM | Potency [9] > 92 µM | Potency [10] > 92 µM | Potency [11] > 92 µM | Potency [12] > 92 µM | Potency [13] > 92 µM | outcome [3] | outcome [14] | outcome [19] | outcome [15] | outcome [16] | outcome [17] | outcome [18]

NS(=O)(=O)c1cc2c(cc1C(F)(F)F)NCNS2(=O)=O
inactive: outcome [4] | activity change, negative = inhibition [5] -1.33% and 8.85% | outcome [2] | Potency [6] > 20.6 µM | Potency [7] > 20.6 µM | outcome [3]

CCCNC(C)(C)COC(=O)c1ccccc1
inactive: outcome [4] | outcome [2] | Potency [6] > 20.6 µM | Potency [7] > 20.6 µM | outcome [3]

COc1ccc(O)cc1
inactive: Potency [8] > 92 µM | Potency [9] > 92 µM | Potency [10] > 92 µM | Potency [11] > 92 µM | Potency [12] > 92 µM | Potency [13] > 92 µM | outcome [3] | outcome [15] | outcome [16] | outcome [17] | outcome [18]

O=C1c2cccc(O)c2C(=O)c2c(O)cccc21
inactive: Potency [8] > 92 µM | Potency [10] > 92 µM | Potency [11] > 92 µM | Potency [12] > 92 µM | outcome [14] | outcome [15] | outcome [16] | outcome [17] | outcome [18]

Cc1cc(=O)[nH]c(=S)[nH]1
inactive: Potency [8] > 92 µM | Potency [9] > 92 µM | Potency [10] > 92 µM | Potency [11] > 92 µM | Potency [12] > 92 µM | Potency [13] > 92 µM | outcome [3] | outcome [14] | outcome [19] | outcome [15] | outcome [16] | outcome [17] | outcome [18]

O=C1c2ccccc2S(=O)(=O)N1CCCCN1CCN(c2ncccn2)CC1
inactive: Potency [6] > 46 µM | Potency [7] > 46 µM | outcome [3]

CC(=O)OCC(COC(C)=O)OC(C)=O
inactive: Potency [8] > 92 µM | Potency [9] > 92 µM | Potency [10] > 92 µM | Potency [11] > 92 µM | Potency [12] > 92 µM | Potency [13] > 92 µM | outcome [3] | outcome [14] | outcome [19] | outcome [15] | outcome [16] | outcome [17] | outcome [18]

CC(=O)Nc1ccc(C(=O)O)cc1
inactive: Potency [8] > 92 µM | Potency [9] > 92 µM | Potency [10] > 92 µM | Potency [11] > 92 µM | Potency [12] > 92 µM | Potency [13] > 92 µM | outcome [3] | outcome [14] | outcome [19] | outcome [15] | outcome [16] | outcome [17] | outcome [18]

C[N+](C)(C)CC[N+]1(C)Cc2c(Cl)c(Cl)c(Cl)c(Cl)c2C1
inactive: Potency [1] | Potency [6] > 46 µM | Potency [7] > 46 µM | outcome [3]
